According to PubChem BioAssay (NCI):
About 79,000 compounds went through this panel and 15% of them were active in at least one assay; those are over-represented in the sample as a whole. Calls of active or inactive are those of the source. No stated cut-off is given here; in the data, active means growth inhibition above about 70%; inactive means the rest.

Assays:
[1] = NCI Yeast Anticancer Drug Screen. Data for the rad52 strain (AID 147);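 further: 0% = growth of vehicle-treated control cultures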; settings: S. cerevisiae rad52 mutant growth inhibition, hits give high values
Summary of the method: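 Measured: yeast growth inhibition. System: strain with a defined DNA damage repair alteration. Reference: vehicle-treated control cultures.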

[2] = NCI Yeast Anticancer Drug Screen. Data for the wt1 strain (AID 149);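 further: 0% = growth of vehicle-treated wt1 cultures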; settings: S. cerevisiae wt1 strain (SPY 50644) growth inhibition, hits give high values
Summary of the method: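 Vehicle-normalised growth inhibition; strain wt1; compound exposure.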

[3] = NCI Yeast Anticancer Drug Screen. Data for the rad50EPP+ strain (AID 151);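 further: 0% = growth of vehicle-treated control cultures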; settings: S. cerevisiae rad50 mutant strain, hits give high values
Summary of the method: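 One strain with a rad50 alteration (rad50EPP+) was compound-treated, its growth then compared to that of vehicle controls.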

[4] = NCI Yeast Anticancer Drug Screen. Data for the rad50 strain (AID 155);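 further: 0% = growth of vehicle-only cultures of the same strain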; settings: S. cerevisiae rad50 strain growth inhibition, hits give high values
Summary of the method: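 A DNA repair-deficient yeast mutant serves as the test organism; compound-induced growth inhibition is calculated against vehicle-treated cells.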

[5] = NCI Yeast Anticancer Drug Screen. Data for the mec2-1 strain (AID 157); settings: S. cerevisiae mec2-1 strain, hits give high values
Summary of the method: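 Test agents were screened against the mec2-1 yeast strain, with defined DNA repair or cell cycle alteration. Growth was scored as inhibition against vehicle-only controls.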

[6] = NCI Yeast Anticancer Drug Screen. Data for the rad14 strain (AID 159);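 further: 0% = growth of vehicle-treated control cultures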; settings: S. cerevisiae rad14 strain growth inhibition, hits give high values
Summary of the method: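 Vehicle-treated cultures served as the baseline for growth inhibition of a DNA repair-mutant yeast strain exposed to each compound.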

[7] = NCI Yeast Anticancer Drug Screen. Data for the sgs1 mgt1 strain (AID 161);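 further: 0% = growth of cultures given vehicle only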; settings: S. cerevisiae sgs1 mgt1 strain, hits give high values
Summary of the method: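 Test agents were incubated with a DNA-repair-mutant yeast strain. Growth was then read and compared against vehicle-treated controls.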

[8] = NCI Yeast Anticancer Drug Screen. Data for the CLN2oe strain (AID 163);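 further: 0% = growth of vehicle-only control cultures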; settings: S. cerevisiae CLN2oe strain, hits give high values
Summary of the method: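 Here, growth inhibition in a cell-cycle-altered yeast strain after compound exposure was quantified against vehicle control growth.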

[9] = NCI Yeast Anticancer Drug Screen. Data for the cln2 rad14 strain (AID 165);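 further: 0% = growth equal to vehicle treated cultures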; settings: S. cerevisiae cln2 rad14 strain, hits give high values
Summary of the method: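 Growth of compound-exposed yeast (cln2 rad14 genotype) measured and expressed as inhibition relative to vehicle.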

[10] = NCI Yeast Anticancer Drug Screen. Data for the bub3 strain (AID 167); settings: S. cerevisiae bub3 mutant strain, hits give high values
Summary of the method: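 Inhibition values come from growth of compound-treated mutant yeast normalised to vehicle-treated controls.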

[11] = NCI Yeast Anticancer Drug Screen. Data for the wt2 strain (AID 169);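 further: 0% = growth of vehicle-treated yeast cultures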; settings: S. cerevisiae wt2 strain growth inhibition, hits give high values
Summary of the method: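 Genetically defined yeast strains from a DNA-repair/cell-cycle panel were used. Compound-exposed yeast growth was measured, and the inhibition was calculated relative to vehicle treatment.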

[12] = NCI Yeast Anticancer Drug Screen. Data for the mlh1 strain (AID 171);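 further: 0% = growth of vehicle-treated control cultures of the same strain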; settings: S. cerevisiae mlh1 strain growth inhibition, hits give high values
Summary of the method: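 Here the genetically defined yeast mutant is grown with each compound, and the extent to which its growth falls below that of vehicle-exposed cells is reported.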

[13] = NCI Yeast Anticancer Drug Screen. Data for the sgs1 strain (AID 173);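 further: 0% = growth of vehicle-only control cultures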; settings: S. cerevisiae sgs1 mutant, hits give high values
Summary of the method: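 Relative growth inhibition, referenced to vehicle, was determined in a yeast strain with a defined alteration affecting DNA damage repair or cell cycle control after compound exposure.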

[14] = NCI Yeast Anticancer Drug Screen. Data for the mlh1 rad18 strain (AID 175); settings: S. cerevisiae mlh1 rad18 strain growth inhibition, hits give high values
Summary of the method: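 In this whole-cell yeast screen, a strain with altered DNA damage repair is challenged with compound, and its growth is measured against matched vehicle-treated controls.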

[15] = NCI Yeast Anticancer Drug Screen. Data for the rad18 strain (AID 177); settings: S. cerevisiae rad18 mutant growth inhibition, hits give high values
Summary of the method: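 Screen uses a yeast strain with a defined lesion in DNA damage repair; compound effect is read as loss of growth compared to untreated vehicle cultures.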

[16] = at 5.0 µM (retest, dose inferred, filed as 0.5)
[17] = at 50.0 µM (retest, dose inferred, filed as 5.0)

Measured: growth inhibition

CCCN(CCC)CC(O)c1cc(-c2ccc(Cl)cc2)nc2c(C)c(Cl)ccc12 (stereo not drawn)
inactive: [1]; at 1.2 µM -2% | [1]; at 3.7 µM 2% | [2]; at 1.2 µM -1% | [2]; at 3.7 µM -3% | [3]; at 1.2 µM -2% | [3]; at 3.7 µM 1% | [4]; at 1.2 µM -3% | [4]; at 3.7 µM 7% | [4]; [16] 34% | [5]; at 1.2 µM -6% | [5]; at 3.7 µM -8% | [5]; [16] 9% | [6]; at 1.2 µM -2% | [6]; at 3.7 µM 13% | [7]; [16] 36% | [8]; at 1.2 µM -3% | [8]; at 3.7 µM -3% | [9]; [16] 9% | [10]; at 1.2 µM -5% | [10]; at 3.7 µM -6% | [10]; [16] 6% | [11]; at 1.2 µM -3% | [11]; at 3.7 µM -7% | [12]; at 1.2 µM -3% | [12]; at 3.7 µM -2% | [13]; at 1.2 µM -2% | [13]; at 3.7 µM 3% | [14]; [16] 27% | [15]; at 1.2 µM -4% | [15]; at 3.7 µM -5%
active: [1]; at 11.0 µM 98% | [1]; at 33.0 µM 96% | [1]; at 100.0 µM 93% | [2]; at 11.0 µM 98% | [2]; at 33.0 µM 98% | [2]; at 100.0 µM 97% | [3]; at 11.0 µM 85% | [3]; at 33.0 µM 96% | [3]; at 100.0 µM 96% | [4]; at 11.0 µM 98% | [4]; at 33.0 µM 96% | [4]; [17] 95% | [4]; at 50.0 µM 98.4% | [4]; at 100.0 µM 93% | [5]; at 11.0 µM 99% | [5]; at 33.0 µM 98% | [5]; [17] 98% | [5]; at 50.0 µM 98.9% | [5]; at 100.0 µM 96% | [6]; at 11.0 µM 99% | [6]; at 33.0 µM 98% | [6]; at 100.0 µM 97% | [7]; [17] 97% | [7]; at 50.0 µM 98.5% | [8]; at 11.0 µM 97% | [8]; at 33.0 µM 98% | [8]; at 100.0 µM 94% | [9]; [17] 93% | [9]; at 50.0 µM 97.6% | [10]; at 11.0 µM 99% | [10]; at 33.0 µM 97% | [10]; [17] 96% | [10]; at 50.0 µM 97.4% | [10]; at 100.0 µM 94% | [11]; at 11.0 µM 99% | [11]; at 33.0 µM 97% | [11]; at 100.0 µM 96% | [12]; at 11.0 µM 99% | [12]; at 33.0 µM 98% | [12]; at 100.0 µM 95% | [13]; at 11.0 µM 98% | [13]; at 33.0 µM 97% | [13]; at 100.0 µM 95% | [14]; [17] 96% | [14]; at 50.0 µM 98.7% | [15]; at 11.0 µM 98% | [15]; at 33.0 µM 96% | [15]; at 100.0 µM 94%
